Bioassay records: PubChem, Buhrlage Lab, Dana-Farber Cancer Institute and Novartis Institutes for BioMedical Research (Cambridge, Mass)
UCHL1 inh – inhibitors of human UCHL1 deubiquitinase; 47,000 tested, 0.2% active; AID 1645859; inhibition, % at 20 µM; P09936; purified UCHL1, Ub-rhodamine cleavage fluorescence
USP10 block – blocks human USP10 ubiquitin-rhodamine cleavage; inhibition, % at 20 µM; 47,000 tested, 1.1% active; purified USP10, Ub-rhodamine fluorescence, 60 min
USP8 block – blocks human USP8 ubiquitin-rhodamine cleavage; P40818; purified USP8, Ub-rhodamine cleavage fluorescence, 30 min; inhibition, % at 20 µM; 47,000 tested, 4.2% active; AID 1645853
OTUD3 inh – blocks human OTUD3 ubiquitin-rhodamine cleavage | 47,000 tested, 0.7% active | inhibition, % at 25 µM | Q5T2D3 | AID 1645858 | purified OTUD3, Ub-rhodamine fluorescence, 2 h
USP7 inh – blocks human USP7 ubiquitin-rhodamine cleavage; Q93009; purified USP7, Ub-rhodamine cleavage fluorescence; inhibition, % at 20 µM; 47,000 tested, 0.3% active
Active calls of the source: *. In the library only some 4.9% were active in any assay of this set; here they are far more common. Rule as the data show it: active = inhibition above about 30%; inactive = the rest.

SMILES	UCHL1 inh	USP10 block	USP8 block	OTUD3 inh	USP7 inh
CCOc1ccc2[nH]c3c(=O)n(CCC4=CCCCC4)cnc3c2c1	2.8	8.9	47.5*	14.5	9.7
O=C1NCCN(C(=O)CCn2ccccc2=O)CC1Cc1ccc(-c2ccccc2)cc1 (stereo unspecified)	1.4	0.5	42.4*	-2.8	-11.1
O=C(Oc1coc(CSc2ncccn2)cc1=O)c1ccccc1Br	2.8	3.0	35.6*	16.8	-11.1
COc1ccccc1-c1nc(-c2cn(-c3ccc(F)cc3)nn2)no1	7.9	33.3*	89.3*	8.3	20.3
Cc1[nH]n2c(=O)c(Cl)c(-c3ccccc3)nc2c1-c1ccccc1	3.9	33.2*	-218.6	22.1	13.5
O=C(NCc1ccccn1)c1nc(-c2cn(-c3ccc(Cl)cc3)nn2)no1	3.8	6.1	49.7*	9.2	1.9
O=C(COc1ccc(Cl)cc1)Nc1noc(-c2ccccc2)n1	13.7	49.7*	88.0*	-0.7	29.9
O=C(NC1CCCC1)c1ccc(-c2ccc(S(=O)(=O)NCc3ccccc3)cc2)cc1	3.8	22.3	45.0*	12.6	16.7
CCOc1ccc2c(c1)c(=O)c(C(=O)c1ccc(C)cc1)cn2CC(=O)Nc1ccc(C)cc1	24.2	62.0*	94.9*	6.6	59.6*
COc1ccc(-n2ccnc(NC(=O)c3ccccn3)c2=O)cc1	0.1	-0.5	2.7	8.1	7.9
COc1ccc(OC)c(Nc2nc(-c3ccc(Cl)cc3)c(C)s2)c1	6.5	7.7	42.1*	12.5	6.8
COc1ccc(S(=O)(=O)N2CCc3ccccc32)cc1C(=O)Nc1ccc2c(c1)NC(=O)C(C)O2 (stereo unspecified)	0.4	34.7*	71.5*	-8.3	3.9
Cc1cccc(C(=O)N2CCc3cc(-c4nc(NC(=O)CNc5ccccc5)sc4C)ccc32)c1	8.4	18.6	56.6*	8.7	-20.6
CC(=O)Nc1cc(NC(=O)CSc2nnc(-c3ccco3)c(-c3ccco3)n2)ccc1C	15.6	-3.2	73.2*	14.3	-81.4
CCC(=O)Nc1cccnc1-c1ccc(C(=O)Nc2ccc3c(c2)OCO3)cc1	3.2	13.1	74.9*	5.1	17.7
O=c1[nH]c2c(cc1CNCCc1ccccc1)c(-c1ccc(F)cc1)nn2-c1ccccc1	-4.8	0.7	65.8*	-2.7	7.5
Cc1ccc(CCNC(=O)C2CCCN(c3ncnc4onc(C)c34)C2)cc1 (stereo unspecified)	0.2	-0.2	17.9	15.7	-49.3
CCN(C(=O)c1cnc2ccccc2n1)c1ccccc1	-16.6	-2.5	-16.1	-33.4	-14.0
NC(=O)COc1ccc2c(Cc3ccccc3F)noc2c1	-0.1	-0.4	3.2	5.0	0.7
O=C(Cn1ccc2ccc([N+](=O)[O-])cc21)NCc1ccc2c(c1)OCO2	-3.0	1.3	-98.6	-24.3	-2.0
COc1c(C)c(OC(=O)c2c(C)c(C)c(OC(=O)c3c(C)c(C)c(O)c(C)c3O)c(C)c2OC)c(C)c(C)c1C(=O)O	-0.4	66.0*	9.0	13.5	5.3
CCc1ccc2ncc(S(=O)(=O)c3ccc(Cl)cc3)c(N3CCOCC3)c2c1	5.2	5.9	11.3	7.2	3.3
CCN(CC)CCOC(=O)c1ccc(NC(=O)c2cn(-c3ccc(OC)cc3)c(=O)c3ccccc23)cc1	10.6	6.2	5.7	4.5	6.2
Cc1ccc(-c2noc(-c3c(O)c4cnn(-c5ccccc5)c4[nH]c3=O)n2)cc1	0.8	1.2	-6.7	-3.2	4.5
O=C(Nc1ccccc1)/C(=C/c1ccco1)n1nnnc1-c1ccccc1	-0.3	-6.6	5.8	-13.4	3.2
SMILES	UCHL1 inh	USP10 block	USP8 block	OTUD3 inh	USP7 inh
Cc1nc(C)c(-c2nc(-c3ccc4c(c3)[nH]c(=O)n4C3CCCC3)no2)s1	-7.3	-8.1	-1.8	-72.5	-14.6
O=C(Cn1c(=O)n(CCCC(=O)N2CC=C(c3ccccc3)CC2)c(=O)c2ccccc21)NCCC1=CCCCC1	3.1	12.2	6.0	37.4*	0.0
O=C(Cn1ccc2ccc(Br)cc21)NCc1ccc2c(c1)OCO2	-2.3	2.0	-21.2	-17.0	-1.2
CC(=O)c1cc2c(cc1NC(=O)c1cc(S(=O)(=O)N3CCCC3)cn1C)OCO2	-0.1	-0.3	0.3	-1.9	3.3
COc1ccccc1C1CC(=O)N(c2ccccc2)C2=C1C(=O)OC2 (stereo unspecified)	0.1	-0.2	-62.2	9.3	-38.9
c1ccc2c(c1)CCc1c-2nc2ccccc2c1N1CCOCC1	-5.4	-2.6	83.0*	-21.5	-21.3
CC1(C)Cc2c(sc3nc(SCCOc4ccccc4)nc(N)c23)CO1	5.2	2.5	-1.1	4.8	6.7
O=C(COc1ccc(Cl)cc1Cl)Nc1ccc2[nH]c(=O)[nH]c2c1	-0.1	31.0*	51.2*	7.0	20.6
Cc1cc(-c2cncc(C3CCCN(S(=O)(=O)N(C)C)C3)n2)n[nH]1 (stereo unspecified)	1.3	-2.7	0.1	2.4	3.6
CCc1ccc(S(=O)(=O)Nc2ccc3[nH]ncc3c2)cc1	1.4	0.8	34.9*	0.5	3.8
O=C(Nc1cc2c3c(c1)CC(=O)N3CCC2)c1ccc(F)cc1	-0.6	-1.2	32.6*	-4.3	-1.2
Cn1cc(-c2ccccc2NC(=O)Cc2cc(F)cc(F)c2)cn1	1.2	-0.2	-0.2	0.5	5.9
CCN1C(=O)CCC12CCCN(C(=O)NCc1ccccc1)CC2 (stereo unspecified)	3.3	-1.0	-0.7	9.6	1.8
O=C(NCCc1ccccc1)c1ccc2c(=O)n(CCC3=CCCCC3)c(=O)[nH]c2c1	0.6	24.4	-0.1	2.9	5.1
O=C(/C=C/c1ccc2c(c1)OCO2)Nc1nc2n(n1)C(c1ccccc1)CC(=O)N2 (stereo unspecified)	-1.4	21.7	61.9*	-3.2	5.9
Cc1nc(-c2ccccc2)nc2c1CC(=O)N2Cc1cccnc1	-22.0	-4.9	51.6*	-72.3	-36.2
CC(C)N1CCN(C(=O)CN2CCC3(CCC2=O)NC(=O)c2ccccc2N3)CC1 (stereo unspecified)	1.3	1.1	31.8*	8.5	6.5
COc1ccccc1NS(=O)(=O)c1ccc(C)c(NC(=O)CCOc2ccccc2F)c1	3.4	6.0	-140.6	-4.2	2.0
COc1ccccc1-n1cc(C(=O)c2cc(F)ccc2O)cc(C(C)=O)c1=O	-29.0	-9.3	32.9*	-38.7	-32.1
COc1ccc(-c2cc(C(C)=O)c(C)n2CCC(=O)Nc2ccc(C)cn2)cc1	0.1	-3.2	-18.6	-37.9	0.7
Cc1ccccc1-c1noc(-c2cccn(CC(=O)Nc3ccccc3F)c2=O)n1	-4.3	-6.5	75.7*	-13.4	13.0
CN(C)c1ccc(C2C3=C(CC(C)(C)CC3=O)Nc3ccccc3N2C(=O)Cc2ccc(Cl)cc2)cc1 (stereo unspecified)	4.1	-4.1	30.5*	-13.2	-0.9
Nc1c(C(=O)NCC2CCCO2)nnn1-c1ccccc1Cl (stereo unspecified)	1.8	2.0	32.1*	11.1	2.0
CCCc1nn(C)c2c(=O)[nH]c(-c3cc(S(=O)(=O)N4CCCCC4c4cccnc4)ccc3OCC)nc12 (stereo unspecified)	0.0	2.1	-26.6	-13.2	3.4
Cc1ccc(Cn2cc(-c3noc(-c4ccco4)n3)nn2)cc1	0.7	2.0	-3.9	-0.9	-4.5
